Eya2 phos inh: qHTS Assay for Inhibitors of the Phosphatase Activity of Eya2; Protein phosphatase EYA2 (Homo sapiens), O00167; Potency, µM (highest dose often 76.9 µM), most hits filed as inhibitors; 330,000 tested, 0.006% active; AID 488837, 2010; recombinant Eya2, OMFP fluorescence dephosphorylation (OMFP is methylfluorescein phosphate)
Target sequence (O00167 whole entry, looked up): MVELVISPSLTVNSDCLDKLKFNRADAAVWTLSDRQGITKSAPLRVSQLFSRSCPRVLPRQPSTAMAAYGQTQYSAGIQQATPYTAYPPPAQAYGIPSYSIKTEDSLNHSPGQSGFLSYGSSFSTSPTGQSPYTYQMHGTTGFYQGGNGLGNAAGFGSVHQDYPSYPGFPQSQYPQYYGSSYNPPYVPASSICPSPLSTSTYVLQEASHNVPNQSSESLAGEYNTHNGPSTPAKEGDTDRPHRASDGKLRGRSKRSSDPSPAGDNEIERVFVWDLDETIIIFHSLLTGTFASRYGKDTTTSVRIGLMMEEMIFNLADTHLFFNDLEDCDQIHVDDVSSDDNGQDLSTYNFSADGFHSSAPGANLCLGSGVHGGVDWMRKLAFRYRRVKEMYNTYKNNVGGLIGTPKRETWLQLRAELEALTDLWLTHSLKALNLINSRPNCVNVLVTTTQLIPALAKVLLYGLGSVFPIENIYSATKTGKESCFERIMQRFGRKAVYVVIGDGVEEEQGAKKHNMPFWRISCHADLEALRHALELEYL
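Eya2 (0.2 uM) preincubated 10 min at ambient with compound, then OMFP substrate added at 50 uM; 10 min reaction in 50 mM HEPES pH 7.5, 50 mM NaCl, 5 uM MgCl2, 0.05% BSA, 1 mM DTT. Fluorescence read at Ex 485/Em 525 nm.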
CtBP-E1A blk: qHTS Assay for Inhibitors of the CtBP/E1A Interaction | AID 651724, 2012 | activity change, % (no concentration beside the values) | AlphaScreen GST-E1A/His-CtBP binding, 1536-well; active compounds read low | 340,000 tested, 0.49% active | CtBP / adenovirus E1A interaction (AlphaScreen); in the data active = activity change below about -65%; inconclusive = mostly about -30% to -63%
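GST-E1A and His-tagged CtBP (125 nM each as 5X stock) were preincubated with pin-transferred compound for 2 h at 37 °C in the dark, then glutathione donor and nickel acceptor beads were added for 1 h before AlphaScreen reading.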
L3MBTL1 inh-1: qHTS Assay for the Inhibitors of L3MBTL1; AlphaScreen L3MBTL1–H3K9me1 peptide binding; Lethal(3)malignant brain tumor-like protein 1 (Homo sapiens), Q9Y468; Potency, µM (series often up to 57.1 µM), most hits filed as inhibitors; AID 485360, 2010; 230,000 tested, 0.66% active; note: nearly all actives have a fitted effect of over 60% in size
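AlphaScreen proximity signal between nickel-chelate acceptor and streptavidin donor beads (final 10 ug/mL) reports binding of 50 nM L3MBTL1 to 75 nM biotin-H3 K9me1 peptide; complex incubated with compounds 30 min at room temperature; cefsulodin titration as control.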
Six1-Eya2 inh: qHTS Assay for Inhibitors of the Six1/Eya2 Interaction; Homeobox protein SIX1 (Homo sapiens) + Protein phosphatase EYA2 (Homo sapiens), …; AlphaScreen GST-Six1/His-Eya2 binding, biochemical; active compounds read low; activity change, % (test concentration not listed); 360,000 tested, 0.56% active; AID 651725, 2012; in the data active = activity change below about -65%; inconclusive = mostly about -30% to -63%
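Homogeneous AlphaScreen proximity assay pairing GST-Six1 with His-tagged Eya2 (added as 5X mix: 250 nM and 500 nM) in 50 mM Tris pH 8.0, 300 mM NaCl, 1 mM TCEP. Glutathione donor and nickel acceptor beads; 1 h, 37 °C, dark.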
uPA surface inh: qHTS for Inhibitors of Cell Surface uPA Generation. 330,000 tested, 0.31% active. cell surface uPA generation assay, qHTS. AID 540303, 2011. Potency, µM (series often up to 38.3 µM), hits mostly inhibitors; active = well fitted inhibition curve with a large enough effect; inconclusive = small, poorly fitted or top-dose-only effect; inactive = no such curve, though single readings can be large or run the other way; tested in mouse RAW 264.7 cells; note: nearly all actives have a fitted effect of over 55% in size
USP2a inh: qHTS Assay for Inhibitors of Ubiquitin-specific Protease USP2a Using CHOP2 as the Reporter | Potency, µM (series often up to 38.3 µM), actives largely listed as inhibitors | USP2 core, Ub-CHOP2 coupled fluorogenic reporter, 485/531 | AID 463254, 2010 | Ubiquitin carboxyl-terminal hydrolase 2 (Homo sapiens), O75604 | 330,000 tested, 0.01% active
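Cell-free coupled assay: 10nM USP2 core preincubated 30min RT with compound in Tris-HCl pH 8.0/CaCl2/CHAPS buffer, then 25nM Ub-CHOP2 and 25nM reporter substrate; fluorescence (Ex 485/Em 531) read after 60min RT, normalized to NEM inhibition, concentration-response curves fitted.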
L3MBTL1 inh-2: qHTS Assay for the Inhibitors of L3MBTL1: Hit Validation | 500 tested, 91% active | L3MBTL1 methyl-lysine binding inhibition, biochemical qHTS | AID 540279, 2011 | shares compounds with L3MBTL1 inh-1 | Potency, µM, most hits filed as inhibitors; note: nearly all actives have a fitted effect of over 70% in size
L3MBTL1 ctr: qHTS Assay for the Inhibitors of L3MBTL1: Hit Validationin AlphaScreen Counterscreen | shares compounds with L3MBTL1 inh-1 | AlphaScreen counterscreen, signal inhibition | Potency, µM (titrated, usually from 57.1 µM), most hits filed as inhibitors | 500 tested, under 10 active
A number is an active result; - = inactive; ? = inconclusive; . = no result given; [ ] = dose if it differs, or a comment. Shown are actives, neighbours in structure and some others; about 1.2% of the full set was active somewhere. Unless noted, calls come from the whole dose curve; as a rule, active = well fitted curve in the direction sought with a large enough effect; inconclusive = small, poorly fitted or top-dose-only effect, or another doubt; inactive = no such curve, though single readings can be large; an effect the other way counts as inactive or inconclusive.

SMILES | Eya2 phos inh | CtBP-E1A blk | L3MBTL1 inh-1 | Six1-Eya2 inh | uPA surface inh | USP2a inh | L3MBTL1 inh-2 | L3MBTL1 ctr
C=CCn1c(C)cc(C(=O)Cn2ncc(Cl)c(Cl)c2=O)c1C | - | - | 14.1µM | - | - | - | ? | -
CCOC(=O)C1=C(COC(=O)CCC(=O)c2ccc(C)cc2)NC(=O)NC1C (centres undefined) | - | - | - | - | - | - | . | .
CN(Cc1ccccn1)C(=O)CC1C(=O)NCCN1Cc1ccc(F)cc1Cl (centres undefined) | - | - | . | - | - | - | . | .
O=C(Oc1c(CN2CCOCC2)cc(Cl)c2cccnc12)c1ccccc1F | - | -91.4 | 14.1µM | -90.8 | - | - | 26.7 | -
Cc1cc(-c2nc3c4c5c(sc4[nH]c(=O)n3n2)CCC5)c(C)o1 | - | - | 8.91µM | - | - | - | 9.47 | -
O=C(CN(Cc1ccccc1)S(=O)(=O)c1ccc2c(c1)OCCO2)N/N=C/c1ccc(F)cc1 | - | - | - | - | - | - | . | .
CC(=O)c1ccc(NC(=O)CC2Nc3cccc4cccc(c34)NC2=O)cc1 (centres undefined) | - | . | 3.55µM | - | - | - | 26.7 | ?
O=C(CSc1nnc(-c2ccc(C(F)(F)F)cn2)o1)Nc1ccccc1Cl | - | ? | 31.6µM | -84.0 | - | - | 21.2 | -
Cc1nn(C)c(C)c1CNC(=O)Nc1cccc(Cl)c1C | - | - | . | - | - | - | . | .
Cc1cc(C)n2c(SCC(=O)N(CC(C)C)c3c(N)n(CC(C)C)c(=O)[nH]c3=O)nnc2n1 | - | - | - | - | - | - | . | .
COc1cccc(=O)c2c(C)n(-c3ccc(C(=O)O)cc3)c(C)c12 | - | - | 25.1µM | ? | - | - | 21.2 | -
O=C(Nc1cccc(C(=O)N2CCOCC2)c1)c1ncn[nH]1 | - | - | 28.2µM | ? | - | - | 21.2 | ?
COc1ccc(Cl)cc1C(=O)NC1CC(C)(C)NC(C)(C)C1 | . | - | . | - | . | . | . | .
Cc1ccc(C(CCN(Cc2ccccc2)C(=O)c2ccco2)c2ccco2)cc1 (centres undefined) | - | - | 25.1µM | - | - | - | 21.2 | -
CC1(C)OC(=O)C2=C(C[C@@H](C3CCCC3)O[C@H]2c2ccc(Cl)cc2)O1 | . | - | . | - | . | . | . | .
O=C(C1=C[C@H](C2CCCCC2)C[C@H](OCCCCO)O1)N1CCN(Cc2ccccc2)CC1 | - | - | - | - | - | - | . | .
COCCCNC(=O)C[C@H]1C[C@H](C(=O)N(C(C)C)C(C)C)[C@@]2(C)c3[nH]c4ccc(Cl)cc4c3CCN2C1=O | - | - | - | - | ? | - | . | .
O=C(N/N=C/c1ccccc1)c1cc[n+]([O-])cc1 | - | - | . | - | - | - | . | .
Cc1cccc(C)c1NC(=O)CSc1nnc(-c2ccco2)c(-c2ccco2)n1 | - | - | 2.82µM | -66.7 | - | - | 2.67 | -
Cc1cc(C)n(-c2nnc3c4ccccc4n(C)c3n2)n1 | ? | - | 28.2µM | - | - | - | ? | ?
CC1(c2nnnn2-c2ccc3c(c2)OCCO3)CCC(=O)N1Cc1cccc(C(F)(F)F)c1 (centres undefined) | . | - | . | - | . | . | . | .
COCCOC(=O)c1[nH]c2c(c1C)C(=O)CC(c1ccco1)C2 (centres undefined) | - | - | 31.6µM | - | 1µM | - | 15 | -
Cc1nc(CS(=O)(=O)c2ccc(Cl)cc2)sc1C(=O)O | - | - | - | - | - | - | . | .
CCOC(=O)c1[nH]c2c(c1C)C(=O)CC(c1ccco1)C2 (centres undefined) | - | - | 31.6µM | - | ? | - | 21.2 | -
Cc1nnc(NC(=O)c2cccc(S(=O)(=O)N(C)c3cccc(Cl)c3)c2)s1 | - | - | - | - | - | - | . | .
SMILES | Eya2 phos inh | CtBP-E1A blk | L3MBTL1 inh-1 | Six1-Eya2 inh | uPA surface inh | USP2a inh | L3MBTL1 inh-2 | L3MBTL1 ctr
CC(=O)Nc1ccc2nc3c(=O)n(C)c(=O)n(C)c3nc2c1 | - | - | 25.1µM | ? | - | - | 23.8 | -
O=C(CCS(=O)(=O)c1ccc(Br)cc1)Nc1cc(F)ccc1F | - | - | 28.2µM | - | - | - | 26.7 | -
COc1ccc(C(=O)Oc2c(CN3CCOCC3)cc(Cl)c3cccnc23)cc1OC | . | - | . | - | - | . | . | .
COc1cccc(CNC(=O)CCC2CCCN(C(=O)c3ccccc3N(C)C)C2)c1 (centres undefined) | - | - | . | - | - | - | . | .
C1=C(c2cc3ccccc3cn2)CCCC1 | - | - | - | - | - | - | . | .
Cc1ccc([N+](=O)[O-])cc1NC(=O)C(C)NS(=O)(=O)c1ccc(F)cc1 (centres undefined) | - | . | - | - | - | - | . | .
CCN(CC)CCCN=Cc1c(O)n(-c2cccc(C)c2)c(=O)c2ccccc12 | - | . | - | - | ? | - | . | .
O=C(NCCO)c1cccc2c1C(=O)c1ccccc1-2 | - | - | - | - | - | - | . | .
O=C(O)c1cc(C(=O)O)cc(-c2ccc(/C=c3/sc4nc5ccccc5n4c3=O)o2)c1 | - | - | 1.78µM | ? | - | - | 3.36 | -
COc1cc2c(cc1OC)-c1cc(NC3CCCC3)nc(=O)n1CC2 | - | ? | - | ? | - | - | . | .
CC(C)(C)N1C(=O)c2ccc(C(=O)O)cc2C1=O | - | - | - | - | - | - | . | .
COc1ccc(N2Cc3ccccc3C2=O)cc1 | - | - | - | - | - | - | . | .
COc1ccc(C(=O)OCC(=O)N2CCc3ccccc3C2)cc1OC | - | - | - | - | - | - | . | .
CSCCOC(=O)c1[nH]c2c(c1C)C(=O)CC(c1ccco1)C2 (centres undefined) | - | - | 35.5µM | - | ? | - | 18.9 | -
